Assay results: PubChem BioAssay (NCI)
The panel holds about 83,000 compounds, 20% with a hit somewhere; the sample as a whole holds those more often.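 96-well plates, one dose, 48 hours. Percent growth reported; active if below 10.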 The source made the active and inactive calls.

The compounds below were run on HL-60(TB) leukemia (assay: NCI-60 one-dose screen, 48 h (100 = growth as untreated, 0 = no growth, -100 = all killed)). Settings: 10 µM unless noted.
Experimental: Growth inhibition of the HL-60(TB) human tumor cell line is measured as a screen for anti-cancer activity. Cells are grown in 96 well plates and exposed to the test compound for 48 hours. Compounds are tested at a single concentration, which is 10^-5 M for most compounds. The reported endpoint is percent growth (GI% or GIPRCNT), where numbers from 0 - 100% represent growth inhibition, and numbers from -100% - 0 represent cell death. For example, a value of 40 represents 60% growth inhibition. A value of 0 means no net growth occurred over the course of the experiment. A value of -40 indicates 40% of cells at the beginning of the experiment died by the end of the experiment. A value of -100 means all cells are dead at the end of the experiment.
NCI-60 Human Tumor Cell Lines Screen was performed using the standard one-dose NCI protocol, which is described in more detail at https://dtp.cancer.gov/discovery_development/nci-60/default.htm.
Compounds with GIPRCNT values below 10 were considered active. Activity score was based on GIPRCNT using the following formula: […]
Score is 0 for GIPRCNT values of 100 or above, 50 for GIPRCNT values of 0, and 100 for GIPRCNT values of -100.
`CC[C@]12C=CCN3CC[C@@]4(c5cc(C#CCNc6ccc(C)c(Nc7nccc(-c8cccnc8)n7)c6)c(OC)cc5N(C)[C@H]4[C@@](O)(C(=O)OC)[C@@H]1OC(C)=O)C32` (stereo not given in full) was tested, and the growth was 30.8% (inactive). With `Cn1cc(-c2nc(N)nnc2-c2c[nH]c3ccc(F)cc23)c2cc(Br)cnc21` the growth was -34% (active). With `CC(=O)c1ccc(Nc2nc(SC(C)C)nc(-c3ccccc3)c2C#N)cc1` the growth was 93.6% (inactive). `COc1ccc(/C=C/C(=O)c2ccc(NC(=O)CN3C(=O)NC(C)(c4ccccc4)C3=O)cc2)cc1` (stereo not given) was tested, and the growth was 67.3% (inactive). For `Cc1sc(C(NC(=O)OCCn2c([N+](=O)[O-])cnc2C)C(F)(F)Cl)nc1-c1ccc(OC(F)(F)F)cc1` (stereo not given), the growth was -6.23% (active). For `COc1ccc(-c2cc(-c3cc(OC)c(OC)c(OC)c3)[nH]c(=O)c2C#N)cc1`, the growth was 102% (inactive). In the case of `CC(C)(C)c1cc(-c2cc(-c3ccccc3)[nH]c(=O)c2C#N)cc(C(C)(C)C)c1`, the growth is reported as 82.3% (inactive). In the case of `N#Cc1c(-c2cccc(Cl)c2Cl)cc(-c2c[nH]c3ccccc23)[nH]c1=O`, the growth is reported as 62.1% (inactive). With `O=c1[nH]c2ccc(Cl)cc2cc1CSc1ccc(Nc2nccc(-c3ccc(Cl)cc3)n2)cc1` the growth was 52.4% (inactive). In the case of `CN(C)CCc1cn(C2CCC2)c2cccc(O)c12`, the growth is reported as 12.5% (inactive). For `Cc1ccc(-n2c(-c3cc4ccccc4nc3Cl)noc2=O)cc1`, the growth was 85.1% (inactive). In the case of `NS(=O)(=O)c1ccc(N=Nc2c(O)n(CC(=O)Nc3ccccc3)c3ccccc23)cc1`, the growth is reported as 48.7% (inactive). `CC(=O)Nc1ccc(-c2nc3cc(-c4ccc(O)cc4)ccc3n2C)cc1` was tested, and the growth was 26% (inactive). For `Cn1cc(-c2cc(N)n3nc(-c4cn(C)c5ccc(Cl)cc45)cc3n2)c2ccccc21`, the growth was 92.5% (inactive). In the case of `COc1cc(C2CC(c3ccc(C)cc3)=Nc3c(N)nc(N)nc3N2)ccc1Oc1nc(Nc2ccc(F)cc2)nc(N(C)C)n1` (stereo not given), the growth is reported as 52% (inactive). With `Cc1ccc(C(=O)Nc2cccc(C(=O)NC(=S)Nc3ccc(S(N)(=O)=O)cc3)c2)cc1` the growth was 84.7% (inactive). With `COc1c(F)ccc(C(=O)Nc2ccc3nc(NC(=O)C4CCCN(S(=O)(=O)c5ccc(C(F)(F)F)cc5)C4)sc3c2)c1F` (stereo not given) the growth was 101% (inactive). With `CC12OOC(C)(OO1)C2CCC(=O)NCCNc1ccnc2cc(Cl)ccc12` (stereo not given) the growth was 88.9% (inactive). In the case of `CCCSc1nnc(-c2sc3nc4ccccc4n3c2C)o1`, the growth is reported as 94% (inactive). In the case of `O=C(COc1ccc(NC(=O)Nc2ccc(Cl)c(Cl)c2)cc1)N=Nc1c(O)[nH]c2ccc([N+](=O)[O-])cc12`, the growth is reported as 92.4% (inactive). With `O=C(CSc1nc2ccccc2c(=O)n1-c1ccc(Cl)cc1)Nc1ccc(-c2nc3ccccc3[nH]2)cc1` the growth was 44.4% (inactive). In the case of `COc1ccc(NC(=O)Cn2c(/C=C/c3cccc(OC)c3)nc3ccccc3c2=O)cc1`, the growth is reported as 94.6% (inactive). In the case of `O=C(NNC(=O)c1ccc(OCc2nc3ccc(Cl)cc3[nH]2)cc1)Nc1ccc(Cl)c(Cl)c1`, the growth is reported as 103% (inactive). In the case of `COc1ccc(C(=O)c2cc(C(C)=O)c3c(C)cc(C)cn23)cc1`, the growth is reported as 78% (inactive). With `O=C(c1ccc(OCCN2CCOCC2)cc1)C1[C@H](c2ccc(Cl)cc2)[C@@H](c2ccccc2)NC12C(=O)Nc1ccc(Cl)cc12` (stereo not given in full) the growth was -12.7% (active). In the case of `O=C(CSc1ccc(-c2ccc(Cl)cc2)nn1)Nc1ccc(Cl)c(C(F)(F)F)c1`, the growth is reported as 32.7% (inactive). For `O=c1nc(-c2ccccc2)cc(-c2cc3ccccc3nc2Cl)[nH]1`, the growth was -34.7% (active). For `O=C1Nc2cc(-c3ccc(NS(=O)(=O)c4ccc(C(F)(F)F)cc4)cc3)ccc2/C1=C/c1ccc[nH]1`, the growth was 1.77% (active). In the case of `Cc1ccc2nc(-c3ccc(-c4nnc(SCC(=O)Nc5ccc(Cl)cc5)o4)cc3)[nH]c2c1`, the growth is reported as 53.8% (inactive). For `COc1ccc2c(c1)C(Sc1ccc(Cl)cc1)c1c(nc(N)c(C#N)c1N)O2` (stereo not given), the growth was 44.8% (inactive). In the case of `CCCCCCn1c(O)c(N=Nc2nc(-c3cc4ccccc4oc3=O)cs2)c2ccccc21`, the growth is reported as 87.8% (inactive). `COc1ccc2c(c1)c(-c1cc(N)n3nc(-c4c[nH]c5ccccc45)cc3n1)cn2C` was tested, and the growth was -32.4% (active). With `COc1ccc([C@H]2C(C(=O)c3ccc(Cl)cc3)C3(N[C@@H]2c2ccccc2)C(=O)Nc2ccc(Br)cc23)cc1` (stereo not given in full) the growth was 15.3% (inactive). In the case of `CC1CCc2c(sc3nc(SCC(=O)c4cccc([N+](=O)[O-])c4)n(-c4ccccc4)c(=O)c23)C1` (stereo not given), the growth is reported as 87.1% (inactive). In the case of `NCCCCn1c(SCCc2c[nH]c3ccccc23)nnc1-c1ccc2ccccc2n1`, the growth is reported as -64.6% (active). `COc1ccc2[nH]c(O)c(N=NC(=O)Cn3c(-c4ccccc4)nc4cc(C)ccc43)c2c1` was tested, and the growth was -50.8% (active). `COc1ccc(OC)c(/C=N/NC(=O)c2ccc3nc(-c4ccc(Cl)cc4)[nH]c3c2)c1` was tested, and the growth was 87.1% (inactive). In the case of `N#CC1=C(c2cccs2)Nc2c(c(-c3ccccc3)nn2-c2ccccc2)C12C(=O)Nc1ccc(Br)cc12` (stereo not given), the growth is reported as -7.78% (active). For `COc1ccc2[nH]c(O)c(N=NC(=O)COc3ccc(NC(=O)Nc4ccccc4)cc3)c2c1`, the growth was 96% (inactive). For `Nc1nnc(-c2c[nH]c3ccc(Br)cc23)c(-c2c[nH]c3ncc(Br)cc23)n1`, the growth was 23.1% (inactive).
